Results on 19 molecules are retold here after PubChem BioAssay AID504537 (National Center for Advancing Translational Sciences (NCATS), 2011).

Inconclusive results are not listed. The source made the active and inactive calls. The rule behind the calls is not given here.

Sequence of Histone-lysine N-methyltransferase 2A (Homo sapiens) (Q03164 whole entry, looked up, the tested form may be a part): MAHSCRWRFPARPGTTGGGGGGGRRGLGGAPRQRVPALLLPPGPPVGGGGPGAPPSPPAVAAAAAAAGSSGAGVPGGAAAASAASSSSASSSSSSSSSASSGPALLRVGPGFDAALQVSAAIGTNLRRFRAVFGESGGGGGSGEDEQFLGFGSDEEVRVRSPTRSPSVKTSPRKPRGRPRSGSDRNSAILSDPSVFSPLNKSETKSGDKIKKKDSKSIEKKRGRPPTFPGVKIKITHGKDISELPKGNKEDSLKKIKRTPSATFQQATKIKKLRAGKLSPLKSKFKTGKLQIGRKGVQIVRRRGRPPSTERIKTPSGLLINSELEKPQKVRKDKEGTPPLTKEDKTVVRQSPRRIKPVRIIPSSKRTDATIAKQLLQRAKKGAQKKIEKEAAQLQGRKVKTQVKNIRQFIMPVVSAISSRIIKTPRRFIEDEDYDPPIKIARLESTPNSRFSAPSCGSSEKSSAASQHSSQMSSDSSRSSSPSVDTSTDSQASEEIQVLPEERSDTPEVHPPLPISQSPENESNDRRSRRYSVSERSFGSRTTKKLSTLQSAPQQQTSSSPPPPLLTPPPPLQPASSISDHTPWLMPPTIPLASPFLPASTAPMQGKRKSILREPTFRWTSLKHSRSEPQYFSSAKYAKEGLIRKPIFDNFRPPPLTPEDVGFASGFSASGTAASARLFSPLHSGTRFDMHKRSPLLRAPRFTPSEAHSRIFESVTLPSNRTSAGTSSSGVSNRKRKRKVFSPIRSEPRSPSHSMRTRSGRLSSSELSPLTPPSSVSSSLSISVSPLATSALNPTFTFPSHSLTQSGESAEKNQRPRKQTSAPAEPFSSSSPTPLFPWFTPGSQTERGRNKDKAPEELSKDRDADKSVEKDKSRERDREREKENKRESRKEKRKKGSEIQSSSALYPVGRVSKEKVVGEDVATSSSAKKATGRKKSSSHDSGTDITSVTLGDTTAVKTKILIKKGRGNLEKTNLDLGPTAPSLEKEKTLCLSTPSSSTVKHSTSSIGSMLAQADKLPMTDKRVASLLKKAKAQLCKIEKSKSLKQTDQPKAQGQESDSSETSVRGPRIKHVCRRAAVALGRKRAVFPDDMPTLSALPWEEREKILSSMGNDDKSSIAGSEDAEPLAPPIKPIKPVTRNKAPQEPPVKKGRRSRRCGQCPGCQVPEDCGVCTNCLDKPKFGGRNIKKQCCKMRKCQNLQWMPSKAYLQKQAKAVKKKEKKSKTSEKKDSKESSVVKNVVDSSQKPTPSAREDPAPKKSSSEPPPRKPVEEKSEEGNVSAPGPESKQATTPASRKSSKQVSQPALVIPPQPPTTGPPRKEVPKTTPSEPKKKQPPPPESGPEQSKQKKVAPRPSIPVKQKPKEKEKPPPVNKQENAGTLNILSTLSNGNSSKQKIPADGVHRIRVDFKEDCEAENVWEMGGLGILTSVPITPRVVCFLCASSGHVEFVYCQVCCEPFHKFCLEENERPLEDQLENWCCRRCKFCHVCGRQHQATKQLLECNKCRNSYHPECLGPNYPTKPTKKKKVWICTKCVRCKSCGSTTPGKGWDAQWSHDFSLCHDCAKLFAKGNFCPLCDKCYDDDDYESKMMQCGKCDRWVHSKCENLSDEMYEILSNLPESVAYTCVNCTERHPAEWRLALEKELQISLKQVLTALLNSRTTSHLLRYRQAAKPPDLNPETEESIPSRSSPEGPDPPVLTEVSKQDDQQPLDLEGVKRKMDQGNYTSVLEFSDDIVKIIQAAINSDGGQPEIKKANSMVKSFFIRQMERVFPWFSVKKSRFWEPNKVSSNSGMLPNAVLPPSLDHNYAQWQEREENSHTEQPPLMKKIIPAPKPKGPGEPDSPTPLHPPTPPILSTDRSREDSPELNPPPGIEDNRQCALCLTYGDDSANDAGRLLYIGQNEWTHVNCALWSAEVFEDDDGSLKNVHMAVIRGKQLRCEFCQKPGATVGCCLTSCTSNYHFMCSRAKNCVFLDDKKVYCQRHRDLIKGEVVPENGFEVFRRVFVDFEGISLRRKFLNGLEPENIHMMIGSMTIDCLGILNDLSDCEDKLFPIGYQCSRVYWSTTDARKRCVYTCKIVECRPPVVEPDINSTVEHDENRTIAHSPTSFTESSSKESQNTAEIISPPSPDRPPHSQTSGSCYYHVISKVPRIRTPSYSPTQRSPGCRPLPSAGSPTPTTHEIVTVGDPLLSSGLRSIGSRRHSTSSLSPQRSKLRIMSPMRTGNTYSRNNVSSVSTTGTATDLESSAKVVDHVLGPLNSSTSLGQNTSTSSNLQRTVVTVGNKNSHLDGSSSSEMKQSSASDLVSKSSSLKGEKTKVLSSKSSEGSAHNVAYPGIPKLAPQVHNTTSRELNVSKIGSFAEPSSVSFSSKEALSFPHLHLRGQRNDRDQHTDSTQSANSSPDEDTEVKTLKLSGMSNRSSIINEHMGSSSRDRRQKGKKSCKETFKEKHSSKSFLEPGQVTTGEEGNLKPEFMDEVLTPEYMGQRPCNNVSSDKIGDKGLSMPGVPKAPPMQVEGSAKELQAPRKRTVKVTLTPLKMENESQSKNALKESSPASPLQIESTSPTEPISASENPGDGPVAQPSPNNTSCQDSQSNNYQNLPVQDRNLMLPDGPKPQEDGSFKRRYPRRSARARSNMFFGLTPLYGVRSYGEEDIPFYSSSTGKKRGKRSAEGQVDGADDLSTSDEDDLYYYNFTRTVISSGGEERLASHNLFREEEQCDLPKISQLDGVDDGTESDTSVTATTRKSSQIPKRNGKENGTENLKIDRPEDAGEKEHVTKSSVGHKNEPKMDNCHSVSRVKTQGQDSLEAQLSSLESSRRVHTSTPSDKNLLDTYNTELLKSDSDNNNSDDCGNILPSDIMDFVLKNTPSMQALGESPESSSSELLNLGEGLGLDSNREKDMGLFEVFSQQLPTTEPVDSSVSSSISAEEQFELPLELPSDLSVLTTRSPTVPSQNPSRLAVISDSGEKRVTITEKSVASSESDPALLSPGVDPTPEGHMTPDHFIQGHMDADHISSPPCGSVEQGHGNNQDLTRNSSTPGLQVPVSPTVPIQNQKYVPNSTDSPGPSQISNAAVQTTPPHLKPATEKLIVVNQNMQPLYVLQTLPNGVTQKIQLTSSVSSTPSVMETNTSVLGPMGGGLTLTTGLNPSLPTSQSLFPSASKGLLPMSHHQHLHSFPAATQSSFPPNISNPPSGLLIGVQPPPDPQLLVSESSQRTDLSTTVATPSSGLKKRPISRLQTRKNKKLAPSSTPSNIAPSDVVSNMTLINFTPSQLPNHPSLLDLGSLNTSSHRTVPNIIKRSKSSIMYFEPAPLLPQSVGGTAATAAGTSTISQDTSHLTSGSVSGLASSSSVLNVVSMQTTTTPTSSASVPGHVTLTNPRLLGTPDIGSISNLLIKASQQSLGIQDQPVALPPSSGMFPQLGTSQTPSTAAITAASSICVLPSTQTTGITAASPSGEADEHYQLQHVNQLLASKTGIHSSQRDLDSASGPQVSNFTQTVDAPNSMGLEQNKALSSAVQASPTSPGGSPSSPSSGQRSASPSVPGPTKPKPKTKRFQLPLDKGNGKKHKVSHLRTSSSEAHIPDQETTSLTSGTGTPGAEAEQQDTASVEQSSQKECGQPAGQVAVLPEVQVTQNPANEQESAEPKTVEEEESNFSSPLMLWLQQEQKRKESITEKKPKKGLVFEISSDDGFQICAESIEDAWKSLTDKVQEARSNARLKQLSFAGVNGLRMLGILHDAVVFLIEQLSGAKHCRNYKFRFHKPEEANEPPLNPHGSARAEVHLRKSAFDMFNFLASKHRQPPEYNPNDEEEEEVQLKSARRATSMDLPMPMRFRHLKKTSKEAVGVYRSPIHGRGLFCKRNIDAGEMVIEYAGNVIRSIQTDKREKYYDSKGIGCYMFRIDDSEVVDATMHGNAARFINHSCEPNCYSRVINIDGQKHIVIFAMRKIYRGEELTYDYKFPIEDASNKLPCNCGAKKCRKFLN

The assay has as its target Histone-lysine N-methyltransferase 2A (Homo sapiens) (UniProt Q03164). Description: Inhibitor SAR for Compounds Targeting the Menin-MLL Interaction in MLL Related Leukemias: Competition With Fluorescein Labeled MLL-derived Peptide. The settings on record: Menin-MLL fluorescein peptide fluorescence polarization competition. The text has this:
qHTS Assay for Inhibitors Targeting the Menin-MLL Interaction in MLL Related Leukemias NIH Chemical Genomics Center [NCGC] NIH Molecular Libraries Probe Centers Network [MLPCN] MLPCN Grant: MH084875-01A1 Assay Submitter (PI): Jolanta Grembecka, Tomasz Cierpicki, University of Virginia Translocations of the MLL (Mixed Lineage Leukemia) gene are frequently found in human leukemias affecting both children and adults. Fusion of MLL to one of more than 60 genes results in generation of oncogenic proteins upregulating Hox genes, which are vital to blood cell development. Patients harboring fusion of the MLL gene suffer from aggressive leukemias and respond poorly to available therapies. All of the oncogenic fusion proteins have a preserved N-terminal fragment of MLL that has been identified to interact with menin. It has been recently discovered that association with menin is critical to the leukemogenic activity of the MLL fusion oncoproteins. Selective targeting of the menin-MLL interaction could provide an attractive therapeutic approach to develop novel drugs for MLL-related leukemias. Small molecules blocking the menin-MLL interaction should reverse the oncogenic potential of MLL fusion proteins. We have developed and optimized a fluorescence polarization-based assay for the identification of Menin-MLL inhibitors. The assay was run employing two different MLL-derived peptides. The present assay uses a 12 amino acid peptide labeled with fluorescein at its N-terminus. This peptide consists of the menin high affinity binding motif from MLL and is potently bound by menin. Another peptide with a mutated sequence, labeled with Texas Red, was used in parallel as a less stringent screen for inhibitors. The present assay was run to characterize initial structure activity relationships.
The Menin protein, the MLL-wild type (w.t.) derived peptide (N-terminal 12 amino acids), the MLL-derived peptide labeled with Texas Red and the MLL-w.t. peptide labeled with Fluorescein were kindly supplied by laboratory of Dr. Jolanta Grembecka, University of Virginia. All protein and peptide solutions were stored in single use aliquots at -80C. The Eu3+ Cyrptate-conjugated mouse monoclonal antibody anti-6 Histidine (Eu3+-AB) and the Streptavidin-XL665 conjugate (XL665) were purchased from Cisbio International (Bedford, MA). All antibody and XL665 conjugate solution stocks were stored in single use aliquots at -20C. The Buffer components for all assays were purchased from Sigma-Aldrich (St. Louis, MO) and Invitrogen (Carlsbad, CA). FP Assay Reagents: 1. FP reaction buffer: 50 mM Tris-HCl pH 7.5, 50 mM NaCl, 1mM DTT. Before use, 0.05% BSA is added. 2. Menin protein, MLL-w.t. labeled with fluorescein, MLL-mutant peptide labeled with texas red. Stored in singe use aliquots at -80C. 3. MLL-w.t. unlabeled peptide as positive control: 10 uM final in FP buffer. FP Assay Procedure: 1. Prepare Menin at 200 nM, MLL-w.t.-fluorescein at 25 nM, and MLL-mutant-texas red at 50 nM mixture in FP buffer. 2. Prepare Menin at 200 nM, MLL-w.t.-fluorescein at 25 nM, MLL-mutant-texas red at 50 nM, and 10 uM MLL-w.t. unlabeled mixture in FP buffer. 3. Prepare MLL-w.t.-fluorescein at 25 nM and MLL-mutant-texas red at 50 nM mixture in FP buffer. 3. Dispense 4 ul per well of reagent in step 1 in columns 2, 4 - 48 in a black 1536 well plate, dispense 4 ul per well of reagents from steps 2 and 3 in columns 1 and 3 respectively. Incubate plate at ambient for 15 minutes. 4. Transfer 23 nl per well of compound to plate and incubate at ambient for 1 hr. 5. Read fluorescence polarization for each label using the PerkinElmer Envision. Envision protocol for fluorescein: FITC FP Dual Enh Mirror, Excitation filter 480, Emission filter (1) P-pol 535, Emission filter (2) S-pol 535 Envision protocol for texas red: FP Dual Enh Mirror, Excitation filter 555, Emission filter (1) P-pol 632, Emission filter (2) S-pol 632
In general terms: Polarisation of emitted light reports the rotation of a fluorescent probe.
Turning to `N#Cc1ccc(COCCN2CCC(C(O)(c3ccccc3)c3ccccc3)CC2)cc1`, the outcome is “inactive; no saturation, 50% inh at 1mm”. On to `CC(C)c1ccc(OCCCN2CCC(=C(c3ccccc3)c3ccccc3)CC2)cc1`, for which the outcome is “inactive; no saturation, 15% inh at 1mm”.

In the case of `OC(c1ccccc1)(c1ccccc1)C1CCN(CCCOc2ccc(-c3nn[nH]n3)cc2)CC1`, the outcome is “inactive; interference with assay at higher dose, inactive up to 100 um”. On the same count and under the same terms, the same measure for `FC(F)(F)c1ccc(OCCCN2CCC(=C(c3ccccc3)c3ccccc3)CC2)cc1`: “inactive; no saturation, 25% inh at 2mm”. As to `[N-]=[N+]=Nc1ccc(OCCCN2CCC(C(O)(c3ccccc3)c3ccccc3)CC2)cc1`, the Potency is 58 µM (active). For the molecule `OC(c1ccccc1)(c1ccccc1)C1CCN(CCCOc2ccc(-n3ccnn3)cc2)CC1`, the Potency was 29 µM (active).

`O=C(O)c1ccc(OCCCN2CCC(C(O)(c3ccccc3)c3ccccc3)CC2)cc1`: the outcome is “inactive; no saturation, 34% inh. at 1mm”. With `Nc1ccc(OCCCN2CCC(C(O)(c3ccccc3)c3ccccc3)CC2)cc1`, the Potency is 60.5 µM (active). Still for that read-out and setting: the same measure for `N#Cc1ccc(OCCCN2CCC(C(O)(c3ccccc3)C(F)(F)F)CC2)cc1` (centres undefined): 31 µM (active). As for `FC(F)(F)Oc1ccc(OCCCN2CCC(C(c3ccccc3)c3ccccc3)CC2)cc1`, the outcome is “inactive; no saturation, 12%inh at 2mm”. On the same count and under the same terms, the same measure for `FC(F)(F)Oc1ccc(OCCCN2CCC(=C(c3ccccc3)c3ccccc3)CC2)cc1`: “inactive; no saturation, 12%inh at 2mm”. As for `Cc1ccc(OCCCN2CCC(=C(c3ccccc3)c3ccccc3)CC2)cc1`, the outcome was “inactive; no saturation, 25% inh at 2mm”.

In the case of `COc1ccccc1C(=O)Nc1ccnn1C1CCN(CC2CCCCC2)CC1`, the Potency is 42 µM (active). For the molecule `CC(C)(C(=O)O)c1ccc(C(O)CCCN2CCC(C(O)(c3ccccc3)c3ccccc3)CC2)cc1` (centres undefined), the outcome is “inactive; no activity up to 2 mm”. For the molecule `OC(c1ccccc1)(c1ccccc1)C1CCN(CCCOc2ccc(C(F)(F)F)cc2)CC1`, the Potency is 52 µM (active). As to `NCc1ccc(OCCCN2CCC(C(O)(c3ccccc3)c3ccccc3)CC2)cc1`, the Potency is 7.6 µM (active).

Turning to `N#Cc1ccc(OCCCN2CCC(C(O)(c3ccccc3)c3ccccc3)CC2)cc1F`, the Potency is 26.5 µM (active). Take `c1ccc(OCCCN2CCC(=C(c3ccccc3)c3ccccc3)CC2)cc1`: the outcome is “inactive; no saturation, 42% inh at 2mm”. As to `FC(F)(F)c1ccc(OCCCN2CCC(C(c3ccccc3)c3ccccc3)CC2)cc1`, the outcome was “inactive; no saturation, 36% inh at 2mm”.
